MCF10A rereplic = inducers of DNA re-replication in MCF 10A breast cells | AID 624296 | Potency, µM (highest dose often 46.1 µM), for inactives: top-dose activity, positive = re-replication, hits mostly activators | MCF 10A DNA re-replication, Hoechst nuclear intensity, 48 h | 2.9% of 350,000 active; note: % of control where 0% means no effect; nearly all actives have a fitted effect of over 50% in size
HT1080 IDH1KD tx = toxicity to HT-1080 IDH1 knockdown cells (counter line); HT-1080 IDH1 knockdown viability, ATP luminescence, 48 h; Potency, µM (doses to about 46.1 µM), for the others: at the top dose activity, negative = toxicity, hits mostly cytotoxic; 2% of 360,000 active;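 note: 0% = DMSO wells and -100% = cell-free medium wells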
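Cytotoxicity counter-line: IDH1KD HT-1080, 48 h, CellTiter-Glo. Curves classed by r2, magnitude and activity.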
SW480 rerep = inducers of DNA re-replication in SW480 colon cancer cells; AID 624297; 1.8% of 340,000 active; Potency, µM (doses to about 46.1 µM), for inactives: top-dose re-replication activation, hits mostly activators; SW480 DNA re-replication, Hoechst DNA content imaging, 48 h; note: % of control where 0% means no effect; nearly all actives have a fitted effect of over 55% in size
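SW480 cells exposed to compounds for 48 hr at 37 C, 5% CO2, then Hoechst-stained 40 min. Nuclear DNA content imaged by fluorescence scanning (405 nm excitation, 500-530 nm emission); re-replication scored as increased high-intensity nuclei.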
HT1080NT lethal = kills 2HG-producing HT-1080-NT fibrosarcoma cells. HT-1080-NT fibrosarcoma viability, CellTiter-Glo ATP luminescence, 48 h. 1.6% of 360,000 active. Potency, µM (highest dose often 46.1 µM), for inactives: at the top dose activity, negative = less viability, most hits filed as cytotoxic;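 note: NT is the 2HG producing partner of a matched IDH1 knockdown line; 0% = DMSO-treated cells and -100% = media-only wells without cells; nearly all actives have a fitted effect of over 55% in size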
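Fibrosarcoma NT cells, 750 per well in 5% FBS RPMI, were exposed to compound for 48 hours. Viability: CellTiter-Glo luminescence.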
KB-3-1 cytotox = KB-3-1 parental cell cytotoxicity. KB-3-1 viability, CellTiter-Glo ATP luminescence, 72 h. Potency, µM (highest dose often 46.1 µM), actives largely listed as cytotoxic. 1.4% of 400,000 active; note: % is set by controls: 0 for no effect and ±100 for the full control effect; nearly all actives have a fitted effect of over 60% in size
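Cytotoxicity measured as CellTiter-Glo luminescence after 72 h at 37 C. Compound titrations were pinned onto drug-naive KB-3-1 parental adenocarcinoma cells grown in DMEM with 10% FBS, and normalized data fitted to concentration-response curves.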
KB-V1 MDR tox = kills drug-selected multidrug resistant KB-V1 cells; Potency, µM (series often up to 46.1 µM), usual class: cytotoxic; KB-V1 MDR cells viability, CellTiter-Glo, 72 h; 3.4% of 400,000 active; note: % is set by controls: 0 for no effect and ±100 for the full control effect; nearly all actives have a fitted effect of over 60% in size
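Cytotoxicity toward P-gp-expressing KB-V1 cells was determined as loss of CellTiter-Glo luminescence after 72 h at 37 degrees C. Compounds were tested in quantitative HTS format across a concentration range, with curves fitted to normalized data.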
Starred values were filed as active, the others as inactive; i = inactive; ? = inconclusive; . = not tested or not shown; ! = not confirmed by another sample; [ ] = another dose, or the depositor's remark. Compounds with a hit are over-represented: about 7.9% of the library has one in this group of screens. Calls come from the whole dose curve; as a rule, active = well fitted curve in the direction sought with a large enough effect; inconclusive = small, poorly fitted or top-dose-only effect, or another doubt; inactive = no such curve, though single readings can be large; an effect the other way counts as inactive or inconclusive. Potency is the fitted concentration of half-maximal effect.

SMILES	MCF10A rereplic	HT1080 IDH1KD tx	SW480 rerep	HT1080NT lethal	KB-3-1 cytotox	KB-V1 MDR tox
Cc1ccc(S(=O)(=O)c2cc3c(=O)n4ccccc4nc3n(C)c2=N)cc1	?	1.6%	?	7.1%	i	6.51µM*
CCCC(=O)N1CCN(c2nc3ccc(Cl)cc3s2)CC1	?	4.4%	-0.3%	-2.6%	18.4µM*	?
CCN(CC)CCCNc1nc2cc(OC)c(OC)cc2c2nc(-c3cccnc3)nn12	?	-1.0%	?	-2.8%	i	?
CN(C)Cc1c(C(=O)N/N=C/c2ccccc2OCc2c(F)cccc2Cl)nnn1-c1nonc1N	?	8.2µM*	?	11.6µM*	?	?
CO[C@H]1CN(C)C(=O)c2cc(NC(=O)C3CCOCC3)ccc2OC[C@H](C)N(Cc2nccs2)C[C@H]1C	.	11.5%	.	14.4%	?	i
CCCC(=O)Nc1cc(Cl)ccc1N1CCN(C(=O)CC)CC1	18.4µM*	16.8%	20.9%	0.0%	i	?
CC(C)c1ccc2c(c1)[C@H]1OCC[C@H]1[C@@H](c1cccs1)N2	7.31µM*	3.26µM*	9.2µM*	2.91µM*	6.51µM*	2.31µM*
Cc1ccc2nc(SC(C)C(=O)NC3CCCc4ccccc43)[nH]c2c1 (configuration not stated)	?	-16.8%	.	-1.2%	i	20.6µM*
COc1cc(C(=O)OCc2ccc(C)cc2)cc(NC(=O)c2cccs2)c1OC	23.1µM*	16.0%	?	22.1%	i	?
O=C(Nc1ccc(Cl)cc1)c1cc(S(=O)(=O)N2CCc3ccccc32)ccc1F	.	.	.	.	i	?
C[C@H](O)C#Cc1ccc2c(c1)O[C@@H](CN(C)Cc1ccc(-c3ccccc3)cc1)[C@H](C)CN([C@@H](C)CO)S2(=O)=O	.	20.6µM*	.	?	?	?
Cc1sc2nc(C)n(/N=C/c3ccc(O)cc3)c(=O)c2c1C	1.4%	12.8%	0.1%	2.9%	i	i
O=C(CNC(=O)c1ccncc1)N/N=C/c1cc(Br)ccc1O	-0.1%	3.3%	-5.9%	-0.1%	i	i
Cc1ccc(CN(C)C(=O)c2ccc(S(=O)(=O)N(C)c3ccccc3)cc2)o1	?	4.1%	8.2µM*	3.5%	i	i
CNc1nc2cc([N+](=O)[O-])c([N+](=O)[O-])cc2nc1NC	25.1%	3.26µM*	-3.1%	3.26µM*	8.2µM*	i
O=C1NC[C@@H](CCCCN2C[C@H](Cc3ccc(O)cc3)N(CCC3CCCCC3)C(=O)C2=O)N(Cc2ccccc2)C1=O	.	-22.8%	.	?	?	i
O=C(NC1=C(NC2CCS(=O)(=O)C2)C(=O)c2ccccc2C1=O)c1ccccc1 (configuration not stated)	?	18.4µM*	?	14.6µM*	?	?
O=C(NCCc1ccccc1)c1cc2sccc2n1Cc1ccccc1	-2.6%	-3.7%	2.8%[9.22 µM]	-4.2%	i	i
CCCNC(=O)Cn1c(=O)cc(C)c2c(C)nn(-c3cccc(F)c3)c21	.	.	.	.	i	i
COc1ccccc1CNC(=O)c1cc2sccc2n1Cc1ccc(F)cc1	.	.	.	.	i	i
O=C(CSc1ccccc1Cl)NC1CCCc2ccccc21 (configuration not stated)	-3.0%	-0.3%	-1.5%	9.0%	i	i
COC(=O)c1[nH]c(C)c(/C(O)=C2\C(=O)C(=O)N(CCN3CCOCC3)C2c2cccs2)c1C (configuration not stated)	7.5%	23.6%	-3.7%	14.2%	i	i
COc1ccc(-c2ccc(CCC(=O)O)n2-c2ccccc2OC)cc1	14.6µM*	16.4µM*	18.4µM*	18.4µM*	?	?
O=C(CSc1nnc(-c2ccccc2O)n1Cc1ccccc1)NNC(=O)c1ccccc1O	12.9%	-23.5%	.	-19.0%	?	i
Cc1cc(N/N=C/c2ccc(F)cc2)nc(NCc2ccccc2)n1	?	16.4µM*	-1.1%	18.4µM*	?	?
SMILES	MCF10A rereplic	HT1080 IDH1KD tx	SW480 rerep	HT1080NT lethal	KB-3-1 cytotox	KB-V1 MDR tox
CC(C(Sc1ccccc1N)c1ccccc1)[N+](=O)[O-] (configuration not stated)	?	?	9.7%	?	11.6µM*	i
O=C(CSc1nc2ccccc2[nH]1)N1CCN(c2ccccc2)CC1	11.7%	5.4%	-3.4%	4.8%	i	16.4µM*
COc1ccc2[nH]c(C)c(CCNC(=S)Nc3cc(C)cc(C)c3)c2c1	0.1%	-1.2%	?	2.4%	i	i
CC(C)N1CCC2(CC1)N=C(c1ccc3c(c1)OCO3)CC(c1cc(Cl)ccc1O)N2 (configuration not stated)	5.8µM*	?	?	?	14.6µM*	?
CC(CC(=O)Nc1ccc2c(c1)c(=O)n(C)n2-c1ccccc1F)c1ccccc1 (configuration not stated)	.	4.11µM*	.	7.31µM*	?	?
O=C(NC(NNc1ccc([N+](=O)[O-])cc1)(C(F)(F)F)C(F)(F)F)c1ccc(Cl)cc1	14.6µM*	?	3.5%	-15.9%	i	i
Cc1cc(Cl)cc(C)c1OCCCCn1ccnc1	5.0%	?	-10.7%	-27.2%	i	?
Cc1ccc(S(=O)(=O)NCCC(=O)N2CCN(Cc3ccccc3)CC2)cc1	-4.3%	10.6%	9.6%	-3.1%	i	?
O=C1/C(=C/c2ccccc2)CCC1C1CCCC1 (configuration not stated)	19.7%	-2.3%	11.9%	-5.1%	i	i
COc1cc(S(=O)(=O)Nc2ccccc2C)ccc1Cl	1.2%	-1.4%	-5.0%	-8.8%	i	i
CS/C(=N\S(=O)(=O)c1cccs1)NC(=O)CSc1nc2ccccc2s1	11.6µM*!	-1.8%	-5.5%	-6.9%	i	i
COc1ccc(CCNC(=O)C(=O)NCC(c2ccco2)S(=O)(=O)c2ccc(F)cc2)cc1 (configuration not stated)	.	.	.	.	i	i
CCn1c(=N)c(S(=O)(=O)c2ccccc2)cc2c(=O)n3ccccc3nc21	6.51µM*	15.2%	2.0%	1.8%	i	i
Cc1ccc(NN2C(=O)C=C(c3ccccc3)C2=O)cc1	8.2µM*	16.4µM*	8.2µM*	23.1µM*	i	i
C=CCc1ccc(OCCOCCN(C)C)c(OC)c1	-3.0%	6.6%	-2.1%	1.8%	i	i
COC(=O)c1cccnc1-n1c(=O)c2cccnc2n(CC(=O)Nc2ccccc2F)c1=O	.	.	.	.	?	i
CCOC(=O)c1c(CN2CCN(CCO)CC2)n(-c2ccccc2)c2cc(Br)c(O)cc12	?	23.1µM*	?	?	i	i
CC(C)Nc1cccc(S(=O)(=O)N2CCCN(S(=O)(=O)c3ccc4c(c3)OCCO4)CC2)c1	.	.	.	.	i	i
COc1ccc(/C=C/C(=O)c2ccc(O)cc2)cc1COc1ccc(F)cc1	3.6%	?	-10.0%	?	i	i
CCOC(=O)c1sc(NS(=O)(=O)c2ccccc2)nc1C	-1.3%	0.5%[9.24 µM]	12.7%	-12.1%	i	i
